In PubChem BioAssay (NCI) one finds growth data, which are given here for 13 molecules.

Among the test systems are HCT-15 colon; HT29 colon; SNB-75 CNS; SNB-19 CNS; U251 CNS; PC-3 prostate; SK-MEL-5 melanoma; UACC-62 melanoma; LOX IMVI melanoma; SK-MEL-28 melanoma.
Common to all, as to experiment: NCI-60 one-dose screen, 48 h (100 = growth as untreated, 0 = no growth, -100 = all killed)
Settings in all cases: 10 µM unless noted

Compounds without any hit were thinned out: in the full panel of roughly 83,000, 20% have a hit.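 48-hour exposure, single concentration, 96-well plates; percent growth endpoint where 0 means no net growth. Active: below 10.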 Unmarked numbers belong to inactive results. Active and inactive are the calls of the source.

Regarding `Fc1[nH]nc2ccc([C@@H]3Nc4ccc5[nH]ncc5c4[C@H]4C5CCC(C5)[C@@H]34)cc12` (stereo not given in full), the growth in the assay with HCT-15 colon is 34.5%; in the assay on HT29 colon it was 8.7% (active); in the assay with SNB-75 CNS, -14.8% (active); with SNB-19 CNS it was 36.6%; in the assay on U251 CNS, 25.8%; in the assay with PC-3 prostate, 27.8%. Further, the growth in the assay with SK-MEL-5 melanoma is 25.7%; in the assay on UACC-62 melanoma it was 27.5%; with LOX IMVI melanoma, 48.3%; in the assay with SK-MEL-28 melanoma it was 54.8%.

For `Cc1n(Cc2ccc3ccccc3n2)cc[n+]1Cc1ccc2ccccc2n1`, the growth in the assay on HCT-15 colon was 100%; in the assay with HT29 colon, 62%; with SNB-75 CNS it was 65.8%; in the assay with SNB-19 CNS, 54%; in the assay with U251 CNS, 58.8%; in the assay with PC-3 prostate, 55.8%. The growth with SK-MEL-5 melanoma was 59%; in the assay on UACC-62 melanoma, 73%; in the assay on LOX IMVI melanoma, 81.9%; in the assay on SK-MEL-28 melanoma it was 72%.

Turning to `CCOC(=O)c1c(NC(=O)c2ccccc2)sc2c(O)c(CN(CC)CC)ccc12`, the growth with HCT-15 colon is 15.7%; with HT29 colon, 2.28% (active); with SNB-75 CNS it was -26.2% (active); in the assay with SNB-19 CNS it was 43.8%; in the assay with U251 CNS it was 1.72% (active); in the assay on PC-3 prostate, 22.8%. For the same molecule, the growth is -51.3% (active) in the assay on SK-MEL-5 melanoma, 21.2% in the assay on UACC-62 melanoma, 13.3% in the assay on LOX IMVI melanoma and 40% in the assay on SK-MEL-28 melanoma.

Take `Cc1cc(Cl)c2ccc(N(C)C)cc2n1`: the growth with HCT-15 colon was 94.9%; in the assay on HT29 colon, 102%; in the assay on SNB-75 CNS it was 82.7%; in the assay on SNB-19 CNS, 95%; with U251 CNS, 92.8%; in the assay on PC-3 prostate, 101%. Besides, the growth with SK-MEL-5 melanoma was 102%; with UACC-62 melanoma it was 101%; in the assay with LOX IMVI melanoma, 96.9%; with SK-MEL-28 melanoma it was 101%.

Take `Cc1ccc(Nc2nc(NCCO)c3ccccc3n2)cc1C`: the growth is 15.6% in the assay with HCT-15 colon; 12.9% in the assay on HT29 colon; 39.6% with SNB-75 CNS; 57% in the assay with SNB-19 CNS; 15.1% in the assay on U251 CNS; 35.7% with PC-3 prostate. Moreover, the growth in the assay on SK-MEL-5 melanoma is -18.6% (active); with UACC-62 melanoma, 35.7%; in the assay with LOX IMVI melanoma, 8.62% (active); with SK-MEL-28 melanoma, 52.5%.

Regarding `COc1c(B(O)O)cccc1-c1nc2c(F)cc3n[nH]c(C)c3c2c2c1CCCC2`, the growth in the assay on HCT-15 colon was 18.3%; with HT29 colon, 17%; with SNB-75 CNS it was -21.6% (active); in the assay on SNB-19 CNS it was 18.1%; in the assay with U251 CNS, 13.6%; in the assay with PC-3 prostate, 27.3%. Besides, the growth with SK-MEL-5 melanoma is 20.4%; in the assay on UACC-62 melanoma it was 3.54% (active); in the assay with LOX IMVI melanoma, 11.8%; in the assay with SK-MEL-28 melanoma, 25%.

On to `CCCCCCCCCCCCCC(=S)NCCCC[C@H](NC(=O)OCc1ccccc1)C(=O)Nc1ccccc1`, for which the growth in the assay on HCT-15 colon was 32.6%; in the assay with HT29 colon, 45.1%; with SNB-75 CNS, 55.4%; in the assay on SNB-19 CNS it was 45.8%; in the assay on U251 CNS, 28.7%; in the assay with PC-3 prostate, 25.7%. Moreover, the growth with SK-MEL-5 melanoma was 68.6%; with UACC-62 melanoma, 43.1%; in the assay with LOX IMVI melanoma, 42.2%; in the assay with SK-MEL-28 melanoma, 72.2%.

In the case of `Cc1cccc(C(=O)O)n1`, the growth in the assay with HCT-15 colon is 99.4%; with HT29 colon, 112%; with SNB-75 CNS it was 103%; in the assay on SNB-19 CNS, 97.6%; in the assay with U251 CNS, 105%; with PC-3 prostate, 117%. For the same molecule, the growth in the assay with SK-MEL-5 melanoma is 98.3%; in the assay on UACC-62 melanoma, 101%; in the assay with LOX IMVI melanoma, 101%; in the assay with SK-MEL-28 melanoma it was 123%.

Consider `Oc1[nH]c2ccc(Cl)cc2c1/C=c1/ccc2c(c1)N=C(c1ccc(F)cc1)N=2`, for which the growth in the assay on HCT-15 colon was 19.3%; in the assay with HT29 colon it was 62.4%; in the assay on SNB-75 CNS, 55.6%; in the assay on SNB-19 CNS, 69%; with U251 CNS, 72%; in the assay on PC-3 prostate, 48.5%. For the same molecule, the growth is 59.3% with SK-MEL-5 melanoma, 69% with UACC-62 melanoma, 46.1% in the assay on LOX IMVI melanoma and 53.7% with SK-MEL-28 melanoma.

`C=CCOc1c(Br)cc(Br)cc1Br`: the growth in the assay on HCT-15 colon is 62.9%; with HT29 colon, 104%; in the assay with SNB-75 CNS, 60.7%; in the assay with SNB-19 CNS, 50.5%; in the assay with U251 CNS it was 46.8%; with PC-3 prostate, 65.8%. Further, the growth in the assay on SK-MEL-5 melanoma was 59%; in the assay on UACC-62 melanoma, 37.2%; in the assay on LOX IMVI melanoma, 64.4%; with SK-MEL-28 melanoma, 77.8%.

Turning to `Cc1ccc2oc(=O)cc(-c3nc4ccc([N+](=O)[O-])cc4[nH]3)c2c1`, the growth with HCT-15 colon is 59.4%; in the assay on HT29 colon, 70.9%; with SNB-75 CNS, 70.1%; in the assay with SNB-19 CNS it was 61.4%; in the assay with U251 CNS, 41.9%; in the assay with PC-3 prostate, 48.9%. For the same molecule, the growth with SK-MEL-5 melanoma is 28.9%; with UACC-62 melanoma, 39.5%; in the assay on LOX IMVI melanoma it was 67.7%; with SK-MEL-28 melanoma, 63.7%.

For the molecule `COc1ccc(-n2nc(C(=O)NCC(=O)Nc3nc4cc(OC)ccc4s3)c3ccccc3c2=O)cc1`, the growth with HCT-15 colon was 64.7%; in the assay on HT29 colon, -24.4% (active); in the assay with SNB-75 CNS, -65.9% (active); in the assay with SNB-19 CNS, 0.597% (active); with U251 CNS, -39.8% (active); in the assay on PC-3 prostate, 3.92% (active). The growth in the assay on SK-MEL-5 melanoma is 48.9%; in the assay with UACC-62 melanoma, 31.2%; with LOX IMVI melanoma, -32.4% (active); with SK-MEL-28 melanoma, 21.1%.

As for `O=C(C=P(c1ccccc1)(c1ccccc1)c1ccccc1)CCl`, the growth in the assay on HCT-15 colon is -18.2% (active); in the assay with HT29 colon, -54.2% (active); in the assay on SNB-75 CNS, 7.49% (active); with SNB-19 CNS it was 69.1%; in the assay with U251 CNS it was 34.7%; in the assay on PC-3 prostate, 8.54% (active). Besides, the growth is -4.76% (active) in the assay with SK-MEL-5 melanoma, -78.3% (active) with UACC-62 melanoma, -85.5% (active) in the assay on LOX IMVI melanoma and -6.08% (active) in the assay on SK-MEL-28 melanoma.
